The values that follow come from ChEMBL document CHEMBL1157539, “Thousands of chemical starting points for antimalarial lead identification” (Nature, 2010).

Structures are written as SMILES.

What all share (format): functional
In assay [1] the test system is Plasmodium falciparum. As to the kind of experiment: GSK_TCMDC: Inhibition of Plasmodium falciparum 3D7 in whole red blood cells, using parasite LDH activity as an index of growth. Test compounds present at 2uM.
For assay [2], the system named is Plasmodium falciparum. In words: GSK_TCMDC: Inhibition of Plasmodium falciparum Dd2 in whole red blood cells, using parasite LDH activity as an index of growth. Test compounds present at 2uM.
In assay [3] the test system is HepG2. As to the kind of experiment: GSK_TCMDC: Percent inhibition of human HepG2 cell line. Test compounds present at 10uM.

The Inhibition is the change of the read-out against control, counted positive when it falls. Read a high Inhibition as a response far below the control. As to `Cl.O=[N+]([O-])c1ccc(-c2nc3cc(C4=NC5CCCCC5N4)ccc3[nH]2)cc1` (stereo not drawn), the results for the Inhibition in assay [1], in assay [2] and in assay [3] were 100%, 30% and 0%, respectively.
On the same counts, the results for `CCNc1cc(C(=O)N[C@@H](Cc2ccccc2)[C@H](O)CNCC(C)C)cc(N2CCCC2=O)c1` are 98%, 97% and 16%.
`Cc1cc(C(=O)Nc2ccc3c(c2)CCN3C2CCN(Cc3cc(F)cc(F)c3F)C2)no1` (stereo not drawn): the figures for the Inhibition in assay [1], in assay [2] and in assay [3] were 95%, 96% and 0%, respectively.
On the same counts, the results for `CCNC(=O)Nc1ccc(-c2cnc(N)c(-c3nc4ccc(OC)cc4[nH]3)c2)cc1` are 100%, 43% and 51%.
In the case of `CN(c1ccccc1)c1ccnc(NC(=N)Nc2ccc(Cl)cc2)n1`, the Inhibition was 87% in assay [1], 6% in assay [2] and 30% in assay [3].
With `Cc1nc2ccc3nc(NC(=O)c4ccno4)sc3c2s1`, the Inhibition in assay [1] is 99%; in assay [2], 97%; in assay [3] it was 6%.
